Screening data as filed in PubChem.
Sampled rows, rich in hits. Any-hit rate of the full collection: about 2.3%.
CHRM1 agonist: human M1 muscarinic receptor agonists, primary screen, Fluo-8 calcium fluorescence, CHO-K1 cells, HTS; activation, % at 3 µM; Muscarinic acetylcholine receptor M1 (Homo sapiens), P11229; actives 0.33% (n = 360,000); AID 588814, 2011; CHO-K1 hM1, agonist mode; 0% DMSO, 100% acetylcholine EC100;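 active = activation above the run's mean compound activation plus 3 SD, cut at about 16% in these data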;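 also: peak over basal fluorescence ratio within a 140 s kinetic read after compound addition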
Target sequence (P11229 whole entry, looked up): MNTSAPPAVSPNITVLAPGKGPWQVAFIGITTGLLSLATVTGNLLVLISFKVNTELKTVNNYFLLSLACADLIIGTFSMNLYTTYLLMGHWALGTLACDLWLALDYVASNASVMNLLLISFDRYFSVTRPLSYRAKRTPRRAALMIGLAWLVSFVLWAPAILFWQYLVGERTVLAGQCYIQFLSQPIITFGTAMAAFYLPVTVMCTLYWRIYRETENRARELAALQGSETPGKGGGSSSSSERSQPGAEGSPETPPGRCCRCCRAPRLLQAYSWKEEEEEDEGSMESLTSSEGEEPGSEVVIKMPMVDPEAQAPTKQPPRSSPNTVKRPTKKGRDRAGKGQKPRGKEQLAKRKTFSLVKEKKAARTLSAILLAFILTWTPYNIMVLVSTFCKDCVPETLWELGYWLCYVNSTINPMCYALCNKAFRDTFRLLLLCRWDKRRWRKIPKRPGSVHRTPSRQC
CHRM1 antagonist: human M1 muscarinic receptor antagonists, primary screen, CHO-K1 cells, Fluo-8 calcium fluorescence, 1536-well. CHO-K1 hM1, ACh EC80 antagonist. inhibition, % at 3 µM. actives 1.3% (n = 360,000). AID 588852, 2011;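 active = percent inhibition above its own plate's cutoff, namely the mean of that plate's compound wells plus 3 SD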;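 also: peak over basal fluorescence ratio during 140 s after agonist addition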
CHRM1 PAM: human M1 muscarinic receptor positive allosteric modulators, primary screen, CHO-K1 cells, Fluo-8 calcium fluorescence, 1536-well. Muscarinic acetylcholine receptor M1 (Homo sapiens), P11229. CHO-K1 hM1, ACh EC20; 0% = ACh EC20, 100% = maximal ACh. activation, % at 3 µM. actives 0.088% (n = 360,000). AID 588819, 2011; in the data active = activation above about 19%, passing the limit was not always enough
CHO-K1 Ca antag: M1 antagonist counterscreen hit in parental CHO-K1 cells. ATP-induced calcium, Fluo-8 fluorescence. inhibition, % at 3 µM. actives 0.6% (n = 360,000). AID 602250;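 active = inhibition above a per-plate cutoff, the plate's mean sample inhibition plus 3 SD, cut at about 24% in these data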
M1 PAM parental: nonselective calcium activators in parental CHO-K1 cells, primary screen, counter-screen for M1 PAM project, cell-based, Fluo-8 calcium fluorescence, full deck, 1536-well | ATP EC20; 0% at ATP EC20, 100% at ATP max | actives 0.02% (n = 360,000) | AID 602247, 2012 | activation, % at 3 µM;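 active = activation above the run cutoff, the mean activation of all test compounds plus 3 SD, cut at about 40% in these data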;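 also: peak over basal fluorescence ratio in a 140 s read after ATP addition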
CHO-K1 Ca ag: counter-screen for M1 agonists: effect in parental CHO-K1 cells | Fluo-8 calcium fluorescence; scaled to maximal ATP response, vehicle zero | activation, % at 3 µM | actives 0.48% (n = 360,000); in the data active = activation above about 15%;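 also: untransfected CHO-K1 host cells lacking M1 receptor as counterscreen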
Each line names hits and unclear results; the compound was inactive in the other large screens; ! = not active in a repeat.

CCCC(=O)Nc1nnc(Cc2ccccc2)s1	CHO-K1 Ca antag 31
Cc1ccccc1Oc1ccc2c(c1)[C@@H]1C[C@H](N(C)C(=O)NC3CCCCC3)[C@H]([C@H](C)O)C(=O)N1CC2	none
Cc1ccc(S(=O)(=O)CCSc2cccc(C(=O)Nc3ccccc3C(=O)O)c2)cc1	CHRM1 PAM 37
O=C(Nc1ccccc1O)C(c1ccccc1)c1ccccc1	none
CCC(=O)N(Cc1cc(=O)[nH]c2ccccc12)c1cccc(C)c1	CHRM1 antagonist 65
C/C(=N/OC(=O)c1c(-c2c(Cl)cccc2Cl)noc1C)c1cnccn1	CHRM1 antagonist 76.5
CCOc1ccc(S(=O)(=O)N2CCC(C(=O)N3CCc4ccccc4C3)CC2)cc1	none
CN(C)c1ccc(CNc2ncnc3sccc23)cc1	CHO-K1 Ca antag 25
COc1ccc(-c2cccc3c2C2CC3CCN2C(=O)OCc2ccccc2)cc1 (stereo unspecified)	none
CC1CCN(CCOCCOc2ccc(Br)cc2Cl)CC1	CHRM1 antagonist 45
COC(=O)c1ccc(/C=C/C(=O)OCC(=O)Nc2sccc2C(N)=O)cc1	CHRM1 antagonist 47, CHO-K1 Ca ag 16
Cc1ccc(C2(C)NC(=O)N(CC(=O)N3CCc4ccccc43)C2=O)cc1 (stereo unspecified)	CHRM1 agonist 29.2, CHO-K1 Ca ag 19.9
COc1ccc(OC)c(/C=C2/Sc3ccccc3C2=O)c1	CHRM1 agonist 25.0, CHO-K1 Ca antag 34.6, CHO-K1 Ca ag 37.7
Cc1ccccc1COc1cccn2c(N(C)C(=O)CCC3CCCC3)c(C)nc12	CHRM1 antagonist 38.5
CC1CCN(CCCNC(=O)C2CCC(CNS(=O)(=O)c3cccc4nsnc34)CC2)CC1 (stereo unspecified)	CHRM1 antagonist 65
O=S(=O)(c1ccc(NCc2ccccc2)cc1)N1CCOCC1	CHO-K1 Ca antag 25.0
CC1CCN(S(=O)(=O)c2ccc(NC(=O)CN3CCCC(C)C3)cc2)CC1 (stereo unspecified)	none
C(=C\c1ccccc1)/CN1CCN(C(c2cc3ccccc3o2)c2nnnn2-c2ccc3c(c2)OCCO3)CC1 (stereo unspecified)	CHRM1 antagonist 76
CC(C)CN1C(=S)SC(C)(C)C1n1oc(=O)n(-c2ccccc2)c1=O (stereo unspecified)	none
CC(C)(C)c1ccc(OCCCN2CCCC2)cc1	none
O=C(CCCCl)N1CCc2[nH]c3ccccc3c2C1	CHRM1 agonist 23.9
O=S(=O)(c1ccccc1)N1CCCCC1CCc1ccccc1 (stereo unspecified)	none
CC(=O)OCCn1c2nc(=O)[nH]c(=O)c-2nc2cc(C)c(C)cc21	CHRM1 agonist 202, CHRM1 antagonist 38, CHO-K1 Ca antag 38, CHO-K1 Ca ag 186
COc1ccc(Nc2ncnc3ccccc23)cc1	none
COc1ccc(/C=C/C(=O)OCC(=O)Nc2cc(C(N)=O)cc(C(N)=O)c2)cc1	CHO-K1 Ca antag 25
O=C(COC(=O)/C=C/c1cccs1)NC1CC1	none
CC1CC(C)CN(c2ccc(-n3cnnn3)cc2[N+](=O)[O-])C1 (stereo unspecified)	none
COc1ccc(Cn2c(C(F)(F)F)ccc(C(N)=O)c2=O)cc1	none
c1ccc(CNc2ncnc3nc[nH]c23)cc1	none
COc1ccc2c(c1OC)C(=O)N1c3ccccc3C(=O)N(c3ccc(F)cc3)C21 (stereo unspecified)	CHRM1 antagonist 25.1
CC(C)n1nnc(-c2ccc(OCc3ccccc3F)cc2)n1	none
O=C(CN1C(=O)c2ccccc2C1=O)C(O)CN1C(=O)c2ccccc2C1=O (stereo unspecified)	none
CC(=O)n1cc([C@H]2C=C(C(=O)NCc3ccccc3)O[C@@H](OCc3ccc(CO)cc3)C2)c2ccccc21	none
COc1ccc(CNC(=O)C2CCC(=O)N(CCCN3CCCC3=O)C2)c(OC)c1 (stereo unspecified)	none
CCOC(=O)N1CCC(NCCNC(=O)c2cccc(F)c2)CC1	CHRM1 agonist 66, CHRM1 antagonist 64
